Sampled rows, rich in hits. Any-hit rate of the full collection: about 4.3%.
FGF22 binding: shifts melting point of recombinant human FGF22. Q9HCT0. recombinant FGF22 thermal shift, SYPRO orange fluorescence; percent of sucrose octasulfate shift, DMSO zero. activity (Tm shift, normalised), % at 9.99 µM. hit rate 1.5% among 340,000. AID 651658;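 active = mean Tm shift, scaled 0 neutral to 100 positive control, at about 1.3% or above, every replicate too, limit read from the data; inconclusive = no clear call, values can overlap the other calls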
Wnt bcat act: Wnt/beta-catenin pathway activation. activation, % at 9.35 µM. hit rate 1.2% among 300,000. Wnt/beta-catenin reporter cell assay, activator, plate reader; in the data active = activation above about 30%, passing the limit was not always enough; inconclusive = no clear call, values can overlap the other calls;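 note: 0% = neutral control wells and 100% = positive control wells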
MLL AF4-AF9 inh: MLL-AF4/AF9 protein interaction inhibition; P42568; AlphaScreen, biotin-AF4 peptide binding to FLAG-AF9; inhibition, % at 10 µM; hit rate 0.47% among 350,000; AID 651704;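 active = every replicate reaching a set inhibition limit, whatever the replicate mean, cut at about 25% in these data; inconclusive = mean inhibition reaches that limit but some replicates miss it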;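 note: 0% = plate neutral control median and 100% = total signal loss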
Target sequence (P42568 whole entry, looked up): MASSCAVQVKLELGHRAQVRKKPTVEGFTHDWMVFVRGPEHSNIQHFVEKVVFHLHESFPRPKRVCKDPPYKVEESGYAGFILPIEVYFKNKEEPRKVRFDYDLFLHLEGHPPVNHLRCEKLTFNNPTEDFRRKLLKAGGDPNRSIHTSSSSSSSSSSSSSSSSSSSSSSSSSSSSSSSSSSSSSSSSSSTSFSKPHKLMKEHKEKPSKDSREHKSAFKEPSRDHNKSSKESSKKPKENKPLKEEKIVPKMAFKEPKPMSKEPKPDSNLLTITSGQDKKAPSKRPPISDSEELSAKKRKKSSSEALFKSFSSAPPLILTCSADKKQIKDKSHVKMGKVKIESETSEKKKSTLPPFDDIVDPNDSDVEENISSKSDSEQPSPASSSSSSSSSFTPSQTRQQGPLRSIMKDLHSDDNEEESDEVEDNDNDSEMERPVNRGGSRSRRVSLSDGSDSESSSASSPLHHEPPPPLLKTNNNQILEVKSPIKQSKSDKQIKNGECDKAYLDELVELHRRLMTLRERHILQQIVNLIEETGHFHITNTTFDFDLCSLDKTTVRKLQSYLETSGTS
esBAF inh: blocks esBAF chromatin remodeling in mouse ES cells. Bmi1-luciferase knock-in reporter, 24 h; 100% = twice the neutral-well signal. reporter increase, % at 12.5 µM. hit rate 2% among 350,000. AID 602393; in the data active = activation above about 40%; inconclusive = no clear call, values can overlap the other calls;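 note: 0% = median of the plate's neutral control wells and 100% = double that signal; a rise in the Bmi1 reporter signal indicates esBAF inhibition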
SMARCA2 activ: activators of SMARCA2 function. MG213 cells, MMTV-luciferase reporter, dexamethasone, overnight. hit rate 1% among 370,000. AID 652017. activation, % at 9.1 µM; in the data active = activation above about 7.8%;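 note: 0% = vehicle wells and 100% = reference activator wells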
MITF TRPM1 HTS: increases MITF-driven TRPM1 promoter luciferase signal. SK-MEL-5 TRPM1-promoter luciferase, 24 h; % of positive control, neutral wells = 0. activation, % at 12.5 µM. hit rate 0.75% among 300,000. AID 588334;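 active = mean activation of at least 80% with every replicate also reaching 80%; inconclusive = mean reaches 80% but some replicate falls short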;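 note: 0% = neutral control wells and 100% = parthenolide positive control wells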
* hit, by the source's call; ? = inconclusive; nt = not tested or not shown.

SMILES | FGF22 binding | Wnt bcat act | MLL AF4-AF9 inh | esBAF inh | SMARCA2 activ | MITF TRPM1 HTS
COP(=O)(OC)c1nc(-c2cccc3ccccc23)oc1NCc1ccccc1 | nt | -1 | nt | 3 | -3 | 14
c1ccc(SCc2nc(-c3ccncc3)no2)cc1 | 0 | 26 | -7 | 15 | 5 | 91*
CCSc1nncn1/N=C/c1ccc(OC)c(OC)c1 | nt | 1 | nt | 18 | 3 | nt
CCc1ccccc1NC(=O)CCN1C(=O)C2C3CCC(C3)C2C1=O (stereo not drawn) | 44* | 2 | -1 | nt | 1 | -6
O=c1cc(COc2ncnc3ccccc23)nc2sccn12 | 0 | 1 | 2 | -7 | -2 | 0
COc1ccc(CNC(=O)COC(=O)c2c(NC(C)=O)sc(C)c2C)cc1OC | 0 | 46* | 1 | 1 | -3 | nt
COc1ccccc1C(=O)Nc1ccncc1 | 0 | 1 | -5 | -3 | 0 | 3
COc1ccc(C(=O)Nc2nc(CC(=O)NCc3c(F)cccc3F)cs2)cc1 | 0 | ? | -9 | ? | 1 | nt
Cc1ccc(-n2cc(CN3CCNC(=O)CC3)c(-c3cccc(C)c3)n2)cc1 | 43 | nt | 7 | 9 | 1 | 20
Cc1ccc(S(=O)(=O)NC2=C(N3CCN(c4ccccc4F)CC3)C(=O)c3ccccc3C2=O)cc1 | 0 | 0 | 35* | 37 | 2 | -6
N/C(=N\OC(=O)Cc1cccs1)c1ccc(Cl)cc1 | 0 | 34* | 3 | 81* | 4 | 79
C[C@@H]1CN([C@@H](C)CO)C(=O)Cc2cc(NC(=O)Nc3ccccc3)ccc2O[C@H]1CN(C)CC1CCCCC1 | 0 | nt | 10 | 3 | nt | nt
OCC1CCCN(Cc2cn(Cc3ccccc3)nc2-c2cc3ccccc3o2)C1 (stereo not drawn) | 43* | 0 | 3 | nt | 3 | 10
CCC(=O)N1C[C@@H](C)[C@@H](OC)CN(C)C(=O)c2cc(NC(=O)NC(C)C)ccc2OC[C@@H]1C | 0 | nt | 3 | 1 | nt | nt
COCc1cc(C)nc2sc(C(=O)Nc3ccccc3OC)c(N)c12 | 0 | 3 | -2 | 10 | -3 | 26
O=C(NCCc1ccccc1)c1cccc(NC(=O)C2CC2)c1 | 0 | 0 | -2 | 52* | 5 | 61
CCOC(=O)c1c(NC(=O)Cn2ccsc2=N)sc(C)c1C | 43* | -1 | 1 | -2 | 2 | -4
CN(C)C(=O)C[C@H]1CC[C@H]2[C@H](COc3ccc(NC(=O)C4CCCCC4)cc3C(=O)N2C)O1 | nt | nt | -4 | -2 | nt | nt
Cc1ccccc1NC(=O)OCc1ccccc1 | 0 | 7 | 0 | 53* | -1 | nt
Cc1noc(C(=O)Nc2cccc(Cl)c2)c1Cl | 0 | 4 | -6 | 56* | 2 | 57
c1ccc(CSc2ccc(-c3ccccn3)nn2)nc1 | 0 | 9 | 0 | nt | 4 | 44
N#Cc1c(-c2ccc([N+](=O)[O-])cc2)nc2n(c1=O)CCS2 | 0 | 0 | -7 | -3 | -2 | 9
CN(C)CCCN(C(=O)c1ccc2c(c1)OCCO2)c1nc2cc3c(cc2s1)OCO3 | 0 | -1 | 5 | -8 | -2 | 19
Cc1noc(C)c1NC(=O)N(C)C[C@@H]1Oc2c(NC(=O)C3CC3)cccc2C(=O)N([C@H](C)CO)C[C@H]1C | 0 | nt | -2 | -2 | nt | nt
CCC(CO)NCC#Cc1ccccc1 (stereo not drawn) | 44* | ? | 0 | nt | 0 | -2
SMILES | FGF22 binding | Wnt bcat act | MLL AF4-AF9 inh | esBAF inh | SMARCA2 activ | MITF TRPM1 HTS
O=C(O)CC(c1ccc(Cl)cc1)N1Cc2ccccc2C1=O (stereo not drawn) | 0 | -1 | -3 | -10 | -1 | -4
CC(=O)c1cc(NC(=O)c2ccc(C)cc2)c(=O)oc1/C=C/N(C)C | nt | nt | nt | 44* | 3 | 8
O=C(Nc1nc(-c2cccs2)cs1)c1ccc(Cl)s1 | 0 | 13 | 3 | 33 | 0 | 41
Cc1ccccc1Cn1ccc(-c2ccc3c(c2)OCO3)n1 | nt | nt | nt | 60* | 2 | 73
Cc1ccccc1OCC1CNC(=O)O1 (stereo not drawn) | 43* | -8 | -2 | -8 | 2 | 5
N#Cc1cccnc1Nc1ccc(Cl)cc1 | 43* | -3 | -11 | -1 | -4 | -13
O=C(C[C@@H]1CC[C@@H](NS(=O)(=O)c2cccc(F)c2)[C@H](CO)O1)NCc1ccc2c(c1)OCO2 | 0 | nt | -1 | 3 | nt | nt
Cc1cc(/C(N)=N/OC(=O)c2ccc(Cl)cc2)no1 | 0 | 0 | nt | 45 | 4 | nt
CC1CCCCN1C(=S)NCCc1ccccc1 (stereo not drawn) | nt | 37* | nt | 34 | 4 | nt
COc1ccc(NC(=O)Nc2ccc3c(c2)C(=O)N([C@H](C)CO)C[C@@H](C)[C@H](CN(C)CC2CC2)OCCCC[C@@H](C)O3)cc1 | 0 | nt | 28* | 1 | nt | nt
O=C(CSc1cn(Cc2ccccc2)c2ccccc12)N1CCOCC1 | 0 | 18 | 3 | 79* | 1 | 52
O=C1N(Cc2ccccc2)Cc2ccccc2[C@H]2OC(c3ccc(OCCCO)cc3)=N[C@@]12CCS(=O)(=O)c1ccccc1 | 0 | nt | -1 | nt | nt | nt
Cc1noc(C)c1NC(=O)N(C)C[C@@H]1Oc2ccc(NC(=O)NC(C)C)cc2C(=O)N([C@@H](C)CO)C[C@H]1C | 0 | nt | -3 | 1 | nt | nt
Cn1cccc1C(=O)OCc1cc(Cl)cc2c1OCOC2 | nt | 73* | nt | 37 | 7 | 69
Cc1cc(/C=N/NC(=O)c2ccccc2F)c(C)n1-c1ccccc1 | 43 | 52* | 9 | nt | 4 | 97*
CN(C)C(=O)c1ccc(-c2ccc([C@H]3[C@H]4CN(S(C)(=O)=O)CCCCN4[C@H]3CO)cc2)cc1 | 0 | nt | 34* | nt | nt | nt
COc1cccc(C(=O)OCC(=O)c2c[nH]c3ccccc23)c1OC | 0 | 5 | -5 | 44* | 6 | 53
CNC[C@@H]1Oc2cc(C#Cc3cccnc3)ccc2S(=O)(=O)N([C@@H](C)CO)C[C@@H]1C | 0 | nt | 1 | 1 | nt | nt
CC(C)(C)C1CCc2c(C(=O)NNC(=O)/C=C/C(=O)O)csc2C1 (stereo not drawn) | nt | -4 | nt | nt | -1 | -5
NC(=O)NC[C@@H]1CC[C@@H](Cc2ccc(-c3ccccc3)cc2)O1 | nt | nt | nt | 69* | nt | 118*
C=CCSc1nn2c(=O)c3ccccc3nc2s1 | nt | 52* | nt | 14 | 5 | nt
O=C(C[C@H]1CC[C@@H]2[C@H](COC[C@@H](O)CN2C(=O)c2ccccc2F)O1)N1CCCCC1 | 0 | nt | 0 | -5 | nt | nt
CCCn1c(=O)c(C(=O)Nc2cccc(C)n2)c(O)c2ccccc21 | 0 | 2 | -34 | 50* | 4 | 2
CCCC#Cc1ccc2c(c1)O[C@H](CN(C)C(=O)c1cnccn1)[C@@H](C)CN([C@@H](C)CO)S2(=O)=O | 0 | nt | 1 | 5 | nt | nt
Cc1noc(C)c1NC(=O)Nc1ccc2c(c1)C(=O)N([C@@H](C)CO)C[C@@H](C)[C@@H](CN(C)S(=O)(=O)c1ccc(Cl)cc1)OCCCC[C@H](C)O2 | 0 | nt | -7 | -7 | nt | nt
CCC(=O)N(C)C[C@H]1Oc2cc(-c3ccncc3)ccc2S(=O)(=O)N([C@H](C)CO)C[C@H]1C | 0 | nt | -1 | -4 | nt | nt
Fc1ccccc1Nc1nc2ccccc2o1 | 0 | 0 | -1 | -4 | 6 | 100*
C[C@@H]1CN([C@H](C)CO)C(=O)c2cc(NC(=O)Nc3cccc4ccccc34)ccc2O[C@H]1CN(C)S(C)(=O)=O | 0 | nt | 0 | -1 | nt | nt
